Experimental data from PubChem BioAssay (Tox21).
Records with an inconclusive call do not appear. Activity calls are given as the source filed them. Unless noted, calls follow the shape of the dose curve; as a rule, active = well fitted curve in the direction sought with a large enough effect in the repeat runs; inconclusive = weak or mixed curves; inactive = no such curve, though single readings can be large; an effect the other way counts as inactive or inconclusive.

Tests used:
[1] = molecular target: Retinoic acid receptor RXR-alpha (Homo sapiens) (UniProt P19793); assay: qHTS assay to identify small molecule agonists of the RXR signaling pathway (AID 1159527; calls by dose curve; also: nearly all actives have a fitted effect of over 35% in size)
Chain of Retinoic acid receptor RXR-alpha (Homo sapiens) (P19793 whole entry, looked up): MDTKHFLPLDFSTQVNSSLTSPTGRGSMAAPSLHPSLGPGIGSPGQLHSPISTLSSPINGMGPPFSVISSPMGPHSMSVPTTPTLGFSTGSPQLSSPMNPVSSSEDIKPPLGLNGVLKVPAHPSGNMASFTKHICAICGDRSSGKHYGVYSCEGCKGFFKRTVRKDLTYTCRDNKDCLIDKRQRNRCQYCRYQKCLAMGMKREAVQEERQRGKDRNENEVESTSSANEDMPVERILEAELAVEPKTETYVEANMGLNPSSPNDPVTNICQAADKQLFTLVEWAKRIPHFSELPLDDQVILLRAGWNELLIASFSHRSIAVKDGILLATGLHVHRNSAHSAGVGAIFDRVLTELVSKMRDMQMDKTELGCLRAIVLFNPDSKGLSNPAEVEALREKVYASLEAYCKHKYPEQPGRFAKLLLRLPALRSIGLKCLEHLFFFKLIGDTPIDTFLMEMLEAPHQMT
How it was run: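 Fluorescence ratio readout (460 vs 530 nm) from GeneBLAzer RXR-alpha HEK 293T cells after 16 hr compound treatment; cells seeded 5 hr beforehand in low-serum, charcoal-stripped medium.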

[2] = qHTS assay to identify small molecule agonists of the RXR signaling pathway - cell viability counter screen (AID 1159529);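 also: HEK 293T cells carrying an RXR-alpha UAS beta-lactamase reporter; series mostly up to about 77 µM; nearly all actives have a fitted effect of over 50% in size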
How it was run: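 Viability read-out for the RXR-alpha agonist qHTS: luminescent CellTiter-Glo signal after 30 min at RT. HEK 293T bla reporter cells, 2% charcoal-stripped FBS, 16 hr compound incubation; tetraoctyl ammonium bromide as cytotoxic control.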

[3] = qHTS assay to identify small molecule antagonists of the retinoid acid receptor (RAR) signaling pathway - cell viability counter screen (AID 1159551); also: nearly all actives have a fitted effect of over 35% in size
How it was run: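 Seed C3RL4 cells; next day add compound, then retinol to 1 uM final; incubate 6 h at 37 C; add CellTiter-Glo; read luminescence after 30 min at RT.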

[4] = qHTS assay to identify small molecule antagonists of the retinoic acid receptor (RAR) signaling pathway (AID 1159552; also: nearly all actives have a fitted effect of over 50% in size)
How it was run: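 Using a RARE-driven luciferase construct in C3RL4 cells, retinol at 1 uM final provided the agonist stimulus while compounds were co-applied. After 6 hours at 37 C, luminescence was recorded to flag inhibitors of retinol signaling.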

[5] = qHTS assay to identify small molecule agonists of the retinoic acid receptor (RAR) signaling pathway (AID 1159553)
How it was run: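 Activation of retinol signaling was monitored via a RARE luciferase reporter in C3RL4 cells. After 6 hr compound treatment at 37 C, detection reagent was added for 30 min at room temperature before luminescence reading.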

[6] = qHTS assay to identify small molecule antagonists of the estrogen related receptor (ERR) signaling pathway - cell viability counter screen (AID 1224818);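 also: series mostly up to about 46 µM; viability measured after 17.5 h of compound exposure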
How it was run: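 In the same ERR cell assay, compound-treated wells (17.5 h, 37 C) were multiplexed with a fluorogenic viability reagent, CellTiter-Fluor, read after 30 min to flag cytotoxic substances.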

[7] = qHTS assay to identify small molecule antagonists of the estrogen related receptor signaling pathway with the pleiotropic PPARgamma coactivator (PGC) cell viability counter screen (AID 1224822; also: series mostly up to about 46 µM)
How it was run: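 Compounds in DMSO, with positive and negative controls, were applied to PGC/ERR cells (2,000/well) and left 17.5 h at 37 C before CellTiter-Fluor detection.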

[8] = qHTS assay to identify small molecule antagonists of the estrogen related receptor (ERR) signaling pathway from Tox21 library - cell viability counter screen (AID 1224834); also: nearly all actives have a fitted effect of over 30% in size
How it was run: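 CellTiter-Fluor fluorescence measured; ERR cells; 17.5 h compound incubation at 37 C; 30 min reagent step.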

[9] = molecular target: Luciferin 4-monooxygenase (Photinus pyralis) (UniProt P08659); assay: qHTS assay to identify small molecule inhibitors of firefly luciferase (AID 1224835); also: nearly all actives have a fitted effect of over 25% in size; also: potency is read from the fitted curve at half-maximal effect
Chain of Luciferin 4-monooxygenase (Photinus pyralis) (P08659 whole entry, looked up): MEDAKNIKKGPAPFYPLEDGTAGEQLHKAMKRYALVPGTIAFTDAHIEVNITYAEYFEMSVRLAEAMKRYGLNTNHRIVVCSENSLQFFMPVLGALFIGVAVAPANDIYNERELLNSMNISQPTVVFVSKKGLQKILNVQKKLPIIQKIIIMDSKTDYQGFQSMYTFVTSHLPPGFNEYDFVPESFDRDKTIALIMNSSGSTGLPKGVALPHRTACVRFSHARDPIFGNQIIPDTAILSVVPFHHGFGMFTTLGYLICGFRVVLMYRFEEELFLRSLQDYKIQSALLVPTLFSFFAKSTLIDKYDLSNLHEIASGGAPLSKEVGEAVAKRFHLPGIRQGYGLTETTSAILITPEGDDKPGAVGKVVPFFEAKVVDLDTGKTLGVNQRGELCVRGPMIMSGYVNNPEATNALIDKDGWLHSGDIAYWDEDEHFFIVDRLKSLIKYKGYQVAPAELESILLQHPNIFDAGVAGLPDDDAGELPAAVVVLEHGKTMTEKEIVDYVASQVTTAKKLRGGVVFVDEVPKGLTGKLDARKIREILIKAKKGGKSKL
How it was run: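 Inhibition of purified Photinus luciferase is measured by luminescence. Substrate levels (D-luciferin, ATP) sit at their KM values. Each compound is tested in a concentration series.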

[10] = qHTS assay to identify small molecule agonists of the constitutive androstane receptor (CAR) signaling pathway - cell viability counter screen (AID 1224836); also: series mostly up to about 92 µM; nearly all actives have a fitted effect of over 45% in size
How it was run: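 Multiplexed viability check: HepG2-CYP2B6-hCAR cells, 15-point compound dosing, 0.75 uM PK11195 final, 23 h at 37 C, CellTiter-Fluor fluorescence.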

[11] = qHTS assay to identify small molecule antagonists of the constitutive androstane receptor (CAR) signaling pathway - cell viability counter screen (AID 1224837); also: series mostly up to about 92 µM; nearly all actives have a fitted effect of over 45% in size
How it was run: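 Using CellTiter-Fluor, viability is scored in HepG2 cells stably carrying hCAR and a 2.2kb CYP2B6 reporter after 23 hr compound exposure across 15 concentrations, with CITCO present at 50 nM.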

[12] = qHTS assay to identify small molecule antagonists of the estrogen related receptor signaling pathway with the pleiotropic PPARgamma coactivator (PGC) from Tox21 10K library - cell viability counter screen (AID 1224840; active = well fitted cell-killing curve with a large enough effect in the repeat runs, not every such curve was filed as active; also: nearly all actives have a fitted effect of over 40% in size)
How it was run: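 Here the PGC/ERR cells serve as a cytotoxicity control: they are exposed to compounds for 17.5 hours at 37 C, and live-cell signal is quantified using CellTiter-Fluor fluorescence.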

[13] = molecular target: Nuclear receptor subfamily 1 group I member 3 (Homo sapiens) (UniProt Q14994); assay: qHTS assay to identify small molecule antagonists of the constitutive androstane receptor (CAR) signaling pathway (AID 1224838);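 also: HepG2 cells stably expressing hCAR with CYP2B6 luciferase reporter stimulated by CITCO; nearly all actives have a fitted effect of over 40% in size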
Chain of Nuclear receptor subfamily 1 group I member 3 (Homo sapiens) (Q14994 whole entry, looked up): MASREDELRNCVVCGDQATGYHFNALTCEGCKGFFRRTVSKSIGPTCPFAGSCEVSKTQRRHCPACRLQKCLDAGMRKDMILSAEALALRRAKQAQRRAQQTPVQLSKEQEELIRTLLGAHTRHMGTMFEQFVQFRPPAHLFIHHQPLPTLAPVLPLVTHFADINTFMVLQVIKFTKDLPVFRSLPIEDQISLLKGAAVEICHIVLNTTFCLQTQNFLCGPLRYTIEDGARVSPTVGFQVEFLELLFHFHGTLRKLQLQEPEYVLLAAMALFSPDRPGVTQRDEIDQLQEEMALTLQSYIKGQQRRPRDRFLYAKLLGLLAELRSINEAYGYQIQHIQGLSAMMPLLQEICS
How it was run: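 Reporter luminescence was quantified after 24 h exposure of hCAR/CYP2B6-2.2kb double-stable HepG2 cells to compounds at 15 concentrations in the presence of 50 nM CITCO final.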

[14] = molecular target: Nuclear receptor subfamily 1 group I member 3 (Homo sapiens) (UniProt Q14994); assay: qHTS assay to identify small molecule agonists of the constitutive androstane receptor (CAR) signaling pathway (AID 1224839);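 also: HepG2 cells stably carrying human CAR and a CYP2B6 luciferase reporter; series mostly up to about 92 µM; nearly all actives have a fitted effect of over 15% in size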
How it was run: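 Using human hepatoma HepG2 cells engineered with hCAR and a CYP2B6-2.2kb reporter, 15-concentration compound series were incubated 24 h alongside PK11195 at 0.75 uM final, with luminescence quantified afterwards.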

[15] = qHTS assay to identify small molecule antagonists of the estrogen related receptor signaling pathway with the pleiotropic PPARgamma coactivator (PGC) from Tox21 10K library (AID 1224841; call rule not given here; also: series mostly up to about 92 µM; actives are mostly falling curves and most rising ones were filed inactive; nearly all actives have a fitted effect of over 50% in size)
How it was run: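 Each well held 2,000 PGC/ERR cells, pre-incubated six hours (37 C, 5% CO2). Test substances in DMSO were added by pin tool and left for 18 h at 37 C before luciferase detection by One-Glo.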

[16] = qHTS assay to identify small molecule agonists of the estrogen related receptor signaling pathway with the pleiotropic PPARgamma coactivator (PGC) from Tox21 10K library (AID 1224842); also: nearly all actives have a fitted effect of over 15% in size
How it was run: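 Luminescence from One-Glo (30 min, room temperature) measured after PGC/ERR cells had 18 h at 37 C with pinned compound (23 nL in DMSO). Cells had been seeded at 2,000 per well and pre-incubated 6 h.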

[17] = qHTS assay to identify small molecule antagonists of the estrogen related receptor (ERR) signaling pathway (AID 1224819;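 also: luminescence from an ERR-driven luciferase reporter measured with One-Glo reagent; series mostly up to about 46 µM; nearly all actives have a fitted effect of over 50% in size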)
How it was run: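 qHTS in ERR cells, 2,000/well, 1536 format. Cpd (DMSO) added after 6 h settle, 18 h 37 C. One-Glo luminescence, 30 min RT.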

[18] = qHTS assay to identify small molecule agonists of the estrogen related receptor (ERR) signaling pathway (AID 1224820)
How it was run: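 Quantitative HTS of the LOPAC library used NTP ERR reporter cells treated 18 h at 37 C. Signal is luminescence after One-Glo addition and a 30 min room-temperature incubation.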

[19] = qHTS assay to identify small molecule agonists of the estrogen related receptor signaling pathway with the pleiotropic PPARgamma coactivator (PGC) (AID 1224823)
How it was run: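 Cell-based luciferase assay in the NTP-supplied PGC/ERR line, 2,000 cells/well; 18 h compound exposure at 37 C, luminescence after One-Glo.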

[20] = test system: estrogen-related receptor alpha (ERRalpha) with PGC-1alpha coactivator, human; assay: qHTS assay to identify small molecule antagonists of the estrogen related receptor signaling pathway with the pleiotropic PPARgamma coactivator (PGC) (AID 1224821; calls by dose curve)
How it was run: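 Quantitative HTS for antagonism: PGC/ERR cells received compounds after 6 h attachment and were incubated 18 h at 37 C, with luminescence (One-Glo) as the endpoint.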

Measured: Potency

Cc1nnc(SCC2=C(C(=O)O)N3C(=O)[C@@H](NC(=O)Cn4cnnn4)[C@H]3SC2)s1
not listed: [13] | [14] | [15] | [16] | [17] | [18] | [19] | [20]
inactive: all other assays above

Cc1ccc(C)c(N)c1
not listed: [6] | [7] | [17] | [18] | [19] | [20]
inactive: all other assays above

CO[C@@]1(NC(=O)CSCC#N)C(=O)N2C(C(=O)O)=C(CSc3nnnn3C)CS[C@@H]21
not listed: [13] | [15] | [16] | [17] | [18] | [19] | [20]
inactive: all other assays above

CC1=C(O)C(=O)OC1C (centres undefined)
not listed: [6] | [7] | [15] | [16] | [17] | [18] | [19] | [20]
inactive: all other assays above

C/C(=N\O)[C@@H](C)NCC(C)(C)CN[C@H](C)/C(C)=N/O
inactive: [1] | [2] | [3] | [4] | [5] | [8] | [9] | [10] | [11]

FC(F)(F)C(Cl)(Cl)Cl
not listed: [6] | [7] | [15] | [16] | [17] | [18] | [19] | [20]
inactive: all other assays above

CCCCCCC
not listed: [6] | [7] | [15] | [16] | [17] | [18] | [19] | [20]
inactive: all other assays above

CC(C)NCC(O)COc1ccc(CCOCC2CC2)cc1 (centres undefined)
not listed: [9] | [13] | [15] | [16] | [17] | [18] | [19] | [20]
inactive: all other assays above

O=C1N(c2ccccc2)c2ccccc2C1(Cc1ccncc1)Cc1ccncc1
not listed: [8] | [20]
inactive: all other assays above

CC(=O)O[C@H]1CC[C@@]2(C)C(=CC[C@@H]3[C@@H]2CC[C@]2(C)C(C(C)=O)=CC[C@@H]32)C1
not listed: [6] | [7] | [15] | [16] | [17] | [18] | [19] | [20]
inactive: all other assays above

COc1ccccc1N1CCN(CCCNc2cc(=O)n(C)c(=O)n2C)CC1
not listed: [14]
inactive: all other assays above

C=C(C)C(=O)OCCOP(=O)(O)O
not listed: [6] | [7] | [15] | [16] | [17] | [18] | [19] | [20]
inactive: all other assays above

CCOc1ccc(NC(N)=O)cc1
not listed: [6] | [7] | [17] | [18] | [19] | [20]
inactive: all other assays above

Oc1ccccc1C=NCc1ccccc1
active: [9] 34.7 µM
inactive: [1] | [2] | [3] | [4] | [5] | [8] | [10] | [11] | [13] | [14]

CCCCC(CC)COC(=O)COc1cc(Cl)c(Cl)cc1Cl (centres undefined)
not listed: [6] | [7] | [15] | [16] | [17] | [18] | [19] | [20]
inactive: all other assays above

Nc1cccc(S(=O)(=O)O)c1
not listed: [6] | [7] | [15] | [16] | [17] | [18] | [19] | [20]
inactive: all other assays above

CN1[C@@H]2CC[C@H]1CC(OC(=O)c1c[nH]c3ccccc13)C2 (some centres undefined)
not listed: [6] | [7] | [15] | [16] | [17] | [18] | [19] | [20]
inactive: all other assays above

CC1=CC(=O)CC(C)(C)C1=O
not listed: [6] | [7] | [15] | [16] | [17] | [18] | [19] | [20]
inactive: all other assays above

CN1C(=O)CC(c2ccccc2)C1=O (centres undefined)
inactive: [1] | [2] | [3] | [4] | [5] | [8] | [9] | [10] | [11]
